# According to the supplement of paper PMC8728848:
# Many of the other results were omitted from the sample, so the strongest signals are more common in it than they were.
# B1: SJCP3842 (Schistosoma japonicum) (protein)
# chain: MFKMRIINLVNISTVLLLINLLQTKSRLVGKENGFMLTVSIYGAQLSDKMTSVPVSWTIDYEDPEKSAFKKLVTDSCDTFSEYVKSQIPKGSVDGQCTSHIFQRPGSGSGVSISLTLSFIYVDVTQPDTVALKTELEKHFANFVTIHSHKITQAQFRINQKAIVIPTGDKDAIDGSKWKIIAIIALVALAIVVIGGFIYICVK
# Key:
# Test in all cases: glycan array binding signal (z-score within array); higher = stronger binding
# Conditions in all cases: glycan notation: IUPAC condensed, linker removed
# [1] = molecular target: Fuc(a1-2)Gal(b1-3)GalNAc(b1-4)[Neu5Ac(a2-3)]Gal(b1-4)Glc
# Outline: (§1)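 From the Consortium for Functional Glycomics database, 3228 arrays were curated, keeping only those whose protein sequence was available. Binding is given as a within-array Z-score averaged across arrays sharing a protein sequence and across linkers. Negative Z-scores can be read as non-binding.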
# [2] = molecular target: Fuc(a1-2)[Gal(a1-3)]Gal(b1-4)GlcNAc(b1-2)Man
# Outline: as §1
# [3] = molecular target: Fuc(a1-2)[Gal(a1-3)]Gal(b1-4)GlcNAc(b1-2)Man(a1-3)[Fuc(a1-2)[Gal(a1-3)]Gal(b1-4)GlcNAc(b1-2)Man(a1-6)]Man(b1-4)GlcNAc(b1-4)GlcNAc
# Outline: as §1
# [4] = molecular target: Fuc(a1-2)[Gal(a1-3)]Gal(b1-4)GlcNAc(b1-3)GalNAc
# Outline: as §1
# [5] = molecular target: Fuc(a1-2)[Gal(a1-3)]Gal(b1-4)[Fuc(a1-3)]GlcNAc
# Outline: as §1
# Fuc(a1-4)GlcNAc = molecular target: Fuc(a1-4)GlcNAc
# Outline: as §1
# [6] = molecular target: Gal(a1-3)Gal(b1-3)GlcNAc(b1-2)Man(a1-3)[Gal(a1-3)Gal(b1-3)GlcNAc(b1-2)Man(a1-6)]Man(b1-4)GlcNAc(b1-4)GlcNAc
# Outline: as §1
# [7] = molecular target: Gal(a1-3)Gal(b1-3)GlcNAc(b1-3)GalNAc
# Outline: as §1
# [8] = molecular target: Gal(a1-3)Gal(b1-3)[Fuc(a1-4)]GlcNAc(b1-2)Man(a1-3)[Gal(a1-3)Gal(b1-3)[Fuc(a1-4)]GlcNAc(b1-2)Man(a1-6)]Man(b1-4)GlcNAc(b1-4)GlcNAc
# Outline: as §1
# [9] = molecular target: Gal(a1-3)Gal(b1-4)GlcNAc(b1-2)Man
# Outline: as §1
# [10] = molecular target: Gal(a1-3)Gal(b1-4)GlcNAc(b1-2)Man(a1-3)[Gal(a1-3)Gal(b1-4)GlcNAc(b1-2)Man(a1-6)]Man(b1-4)GlcNAc(b1-4)GlcNAc
# Outline: as §1
# [11] = molecular target: Gal(a1-3)Gal(b1-4)GlcNAc(b1-6)GalNAc
# Outline: as §1
# [12] = molecular target: Gal(a1-3)Gal(b1-4)[Fuc(a1-3)]GlcNAc
# Outline: as §1
# Gal(a1-4)Gal(b1-4)Glc = molecular target: Gal(a1-4)Gal(b1-4)Glc
# Outline: as §1
# [13] = molecular target: Gal(a1-4)Gal(b1-4)GlcNAc(b1-2)Man(a1-3)[Gal(a1-4)Gal(b1-4)GlcNAc(b1-2)Man(a1-6)]Man(b1-4)GlcNAc(b1-4)GlcNAc
# Outline: as §1
# Gal(a1-6)Glc = molecular target: Gal(a1-6)Glc
# Outline: as §1
# [14] = molecular target: Gal(b1-3)GlcNAc(b1-3)Gal(b1-4)GlcNAc(b1-2)[Gal(b1-3)GlcNAc(b1-3)Gal(b1-4)GlcNAc(b1-6)]Man(a1-6)[Gal(b1-3)GlcNAc(b1-3)Gal(b1-4)GlcNAc(b1-2)Man(a1-3)]Man(b1-4)GlcNAc(b1-4)[Fuc(a1-6)]GlcNAc
# Outline: as §1
# [15] = molecular target: Gal(b1-3)GlcNAc(b1-3)Gal(b1-4)GlcNAc(b1-3)Gal(b1-4)GlcNAc(b1-2)[Gal(b1-3)GlcNAc(b1-3)Gal(b1-4)GlcNAc(b1-3)Gal(b1-4)GlcNAc(b1-6)]Man(a1-6)[Gal(b1-3)GlcNAc(b1-3)Gal(b1-4)GlcNAc(b1-3)Gal(b1-4)GlcNAc(b1-2)Man(a1-3)]Man(b1-4)GlcNAc(b1-4)[Fuc(a1-6)]GlcNAc
# Outline: as §1
# Gal(b1-4)Gal = molecular target: Gal(b1-4)Gal
# Outline: as §1
# Gal(b1-4)Glc = molecular target: Gal(b1-4)Glc
# Outline: as §1
# [16] = molecular target: Gal(b1-4)GlcNAc(b1-2)Man(a1-3)Man(b1-4)GlcNAc(b1-4)GlcNAc
# Outline: as §1
# [17] = molecular target: Gal(b1-4)GlcNAc(b1-3)Gal(b1-4)GlcNAc
# Outline: as §1
# [18] = molecular target: Gal3S(b1-4)[Fuc(a1-3)]Glc6S
# Outline: as §1
# Gal3S4S(b1-4)GlcNAc = molecular target: Gal3S4S(b1-4)GlcNAc
# Outline: as §1
# Gal3S6S(b1-4)GlcNAc = molecular target: Gal3S6S(b1-4)GlcNAc
# Outline: as §1
# Gal6S(b1-3)GlcNAc = molecular target: Gal6S(b1-3)GlcNAc
# Outline: as §1
# [19] = molecular target: GalNAc(b1-4)GlcNAc(b1-2)Man(a1-3)[GalNAc(b1-4)GlcNAc(b1-2)Man(a1-6)]Man(b1-4)GlcNAc(b1-4)GlcNAc
# Outline: as §1
# GalNAc3S(b1-4)GlcNAc = molecular target: GalNAc3S(b1-4)GlcNAc
# Outline: as §1
# Glc(b1-4)Glc = molecular target: Glc(b1-4)Glc
# Outline: as §1
# [20] = molecular target: GlcNAc(a1-4)Gal(b1-4)GlcNAc(b1-3)Gal(b1-4)GlcNAc
# Outline: as §1
# [21] = molecular target: GlcNAc(a1-4)Gal(b1-4)GlcNAc(b1-3)Gal(b1-4)GlcNAc(b1-3)Gal(b1-4)GlcNAc
# Outline: as §1
# [22] = molecular target: GlcNAc(b1-2)[GlcNAc(b1-4)]Man(a1-3)[GlcNAc(b1-4)][GlcNAc(b1-2)[GlcNAc(b1-6)]Man(a1-6)]Man(b1-4)GlcNAc(b1-4)[Fuc(a1-6)]GlcNAc
# Outline: as §1
# [23] = molecular target: GlcNAc(b1-2)[GlcNAc(b1-6)]Man(a1-6)[GlcNAc(b1-2)Man(a1-3)]Man(b1-4)GlcNAc(b1-4)GlcNAc
# Outline: as §1
# GlcNAc(b1-3)Gal = molecular target: GlcNAc(b1-3)Gal
# Outline: as §1
# [24] = molecular target: GlcNAc(b1-3)Gal(b1-3)GalNAc
# Outline: as §1
# [25] = molecular target: GlcNAc(b1-3)Gal(b1-4)GlcNAc(b1-3)Gal(b1-4)GlcNAc(b1-2)[GlcNAc(b1-3)Gal(b1-4)GlcNAc(b1-3)Gal(b1-4)GlcNAc(b1-6)]Man(a1-6)[GlcNAc(b1-3)Gal(b1-4)GlcNAc(b1-3)Gal(b1-4)GlcNAc(b1-2)Man(a1-3)]Man(b1-4)GlcNAc(b1-4)[Fuc(a1-6)]GlcNAc
# Outline: as §1
# [26] = molecular target: GlcNAc(b1-3)Gal(b1-4)GlcNAc(b1-3)Gal(b1-4)GlcNAc(b1-3)Gal(b1-4)GlcNAc(b1-3)Gal(b1-4)GlcNAc(b1-2)Man(a1-3)[GlcNAc(b1-3)Gal(b1-4)GlcNAc(b1-3)Gal(b1-4)GlcNAc(b1-3)Gal(b1-4)GlcNAc(b1-3)Gal(b1-4)GlcNAc(b1-2)Man(a1-6)]Man(b1-4)GlcNAc(b1-4)GlcNAc
# Outline: as §1
# [27] = molecular target: GlcNAc(b1-3)[GlcNAc(b1-6)]GalNAc
# Outline: as §1
# [28] = molecular target: GlcNAc(b1-4)GlcNAc(b1-4)GlcNAc(b1-4)GlcNAc(b1-4)GlcNAc
# Outline: as §1
# [29] = molecular target: Man(a1-2)Man(a1-2)Man(a1-6)[Man(a1-3)]Man
# Outline: as §1
# Man(a1-2)Man(a1-3)Man = molecular target: Man(a1-2)Man(a1-3)Man
# Outline: as §1
# [30] = molecular target: Man(a1-2)Man(a1-6)[Man(a1-3)]Man(a1-6)[Man(a1-2)Man(a1-2)Man(a1-3)]Man(b1-4)GlcNAc(b1-4)GlcNAc
# Outline: as §1
# [31] = molecular target: Neu5Ac(a2-3)Gal(b1-3)GalNAc(b1-3)Gal(a1-4)Gal(b1-4)Glc
# Outline: as §1
# [32] = molecular target: Neu5Ac(a2-3)Gal(b1-3)GlcNAc(b1-6)GalNAc
# Outline: as §1
# [33] = molecular target: Neu5Ac(a2-3)Gal(b1-4)GlcNAc(b1-3)Gal(b1-4)GlcNAc
# Outline: as §1
# [34] = molecular target: Neu5Ac(a2-3)Gal(b1-4)[Fuc(a1-3)]GlcNAc(b1-3)GalNAc
# Outline: as §1
# [35] = molecular target: Neu5Ac(a2-6)Gal(b1-4)GlcNAc(b1-2)Man(a1-3)[GlcNAc(b1-4)][Neu5Ac(a2-6)Gal(b1-4)GlcNAc(b1-2)Man(a1-6)]Man(b1-4)GlcNAc(b1-4)GlcNAc
# Outline: as §1
# [36] = molecular target: Neu5Ac(a2-6)Gal(b1-4)GlcNAc(b1-2)Man(a1-6)Man(b1-4)GlcNAc(b1-4)GlcNAc
# Outline: as §1
# [37] = molecular target: Neu5Ac(a2-6)Gal(b1-4)GlcNAc(b1-3)Gal(b1-4)GlcNAc(b1-3)Gal(b1-4)GlcNAc(b1-2)Man(a1-3)[Neu5Ac(a2-6)Gal(b1-4)GlcNAc(b1-3)Gal(b1-4)GlcNAc(b1-3)Gal(b1-4)GlcNAc(b1-2)Man(a1-6)]GalNAc
# Outline: as §1
# [38] = molecular target: Neu5Ac(a2-8)Neu5Ac(a2-3)Gal(b1-3)GalNAc(b1-4)[Neu5Ac(a2-8)Neu5Ac(a2-3)]Gal(b1-4)Glc
# Outline: as §1
# [39] = molecular target: Neu5Ac(a2-8)Neu5Ac(a2-3)Gal(b1-4)Glc
# Outline: as §1
# [40] = molecular target: Neu5Ac(a2-8)Neu5Ac(a2-8)Neu5Ac(a2-3)[GalNAc(b1-4)]Gal(b1-4)Glc
# Outline: as §1
# [41] = molecular target: Neu5Gc(a2-3)Gal(b1-3)[Fuc(a1-4)]GlcNAc
# Outline: as §1
# [42] = molecular target: Neu5Gc(a2-3)Gal(b1-4)[Fuc(a1-3)]GlcNAc
# Outline: as §1
binder,measurement,setting,value
B1,glycan array binding signal (z-score),[1],0.207
same,glycan array binding signal (z-score),[2],-1.05
same,glycan array binding signal (z-score),[3],0.46
same,glycan array binding signal (z-score),[4],0.343
same,glycan array binding signal (z-score),[5],0.536
same,glycan array binding signal (z-score),Fuc(a1-4)GlcNAc,4.44
same,glycan array binding signal (z-score),[6],3.31
same,glycan array binding signal (z-score),[7],0.153
same,glycan array binding signal (z-score),[8],2.45
same,glycan array binding signal (z-score),[9],-1.09
same,glycan array binding signal (z-score),[10],-0.76
same,glycan array binding signal (z-score),[11],-0.327
same,glycan array binding signal (z-score),[12],0.63
same,glycan array binding signal (z-score),Gal(a1-4)Gal(b1-4)Glc,-1.04
same,glycan array binding signal (z-score),[13],2.55
same,glycan array binding signal (z-score),Gal(a1-6)Glc,-1.59
same,glycan array binding signal (z-score),[14],1.25
same,glycan array binding signal (z-score),[15],1.37
same,glycan array binding signal (z-score),Gal(b1-4)Gal,-0.475
same,glycan array binding signal (z-score),Gal(b1-4)Glc,-1.59
same,glycan array binding signal (z-score),[16],-0.919
same,glycan array binding signal (z-score),[17],-0.05
same,glycan array binding signal (z-score),[18],2.61
same,glycan array binding signal (z-score),Gal3S4S(b1-4)GlcNAc,-0.987
same,glycan array binding signal (z-score),Gal3S6S(b1-4)GlcNAc,2.36
same,glycan array binding signal (z-score),Gal6S(b1-3)GlcNAc,-0.626
same,glycan array binding signal (z-score),[19],0.2
same,glycan array binding signal (z-score),GalNAc3S(b1-4)GlcNAc,0.48
same,glycan array binding signal (z-score),Glc(b1-4)Glc,-0.571
same,glycan array binding signal (z-score),[20],-0.28
same,glycan array binding signal (z-score),[21],2.47
same,glycan array binding signal (z-score),[22],0.364
same,glycan array binding signal (z-score),[23],-0.597
same,glycan array binding signal (z-score),GlcNAc(b1-3)Gal,-1.01
same,glycan array binding signal (z-score),[24],-0.211
same,glycan array binding signal (z-score),[25],1.43
same,glycan array binding signal (z-score),[26],-0.488
same,glycan array binding signal (z-score),[27],-0.578
same,glycan array binding signal (z-score),[28],0.984
same,glycan array binding signal (z-score),[29],-0.903
same,glycan array binding signal (z-score),Man(a1-2)Man(a1-3)Man,-1.03
same,glycan array binding signal (z-score),[30],-0.995
same,glycan array binding signal (z-score),[31],0.587
same,glycan array binding signal (z-score),[32],1.36
same,glycan array binding signal (z-score),[33],1.89
same,glycan array binding signal (z-score),[34],2.37
same,glycan array binding signal (z-score),[35],-0.194
same,glycan array binding signal (z-score),[36],2.88
same,glycan array binding signal (z-score),[37],4.64
same,glycan array binding signal (z-score),[38],3.14
same,glycan array binding signal (z-score),[39],-1.34
same,glycan array binding signal (z-score),[40],0.881
same,glycan array binding signal (z-score),[41],-0.715
same,glycan array binding signal (z-score),[42],0.854
